High-throughput results as filed in PubChem BioAssay.
Most compounds without a hit are left out; they make up all but 10% or so of the library.
ALOX12 inhib – inhibitors of human 12-lipoxygenase (ALOX12) | P18054 | purified 12-hLO, xylenol orange hydroperoxide absorbance | Potency, µM (doses to about 57.1 µM), inactives show at the highest dose activity change, negative = inhibition, most hits filed as inhibitors | 150,000 compounds, 0.12% hits | AID 1452; further: potency means the concentration at half of the fitted maximal effect; nearly all actives have a fitted effect of over 55% in size
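Lipoxygenase turnover measured by absorbance at 573 and 405 nm after Fe-XO development. Human 12hLO 150 nM, arachidonate 40 uM, pH 7.0 Hepes buffer with detergent; 15 min compound preincubation, 30 min reaction.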
GLA inh pH 4.5 – inhibitors of human alpha-galactosidase A at pH 4.5. P06280. purified enzyme, 4-MU-alpha-Gal fluorescence, pH 4.5. activity change, negative = inhibition, % at 105 µM. 230,000 tested, under 10 active;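 further: 0% = full activity with enzyme and -100% = basal without enzyme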
PNC inhibitor – blocks assembly of the perinucleolar compartment; 140,000 compounds, 3.1% hits; activity change (PNC), negative = inhibition, % at 10 µM; AID 2417; PC3M PTB-GFP, PNC prevalence imaging, 16 h; stronger effect = lower value;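 active means readout at or below -70, meaning at least 70% loss of cells showing the perinucleolar compartment, a nuclear body marking cancer cells; inconclusive means readout between -30 and a set limit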;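 further: plate controls were DMSO wells for no effect and camptothecin positive control wells for full effect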
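PC3M cells stably expressing PTB-GFP, 750–1000 cells/well, treated 16 h at 37 °C with compound (23 nl of library stock), in duplicate. After paraformaldehyde fixation and Hoechst stain, imaged at 20x; PNC prevalence scored by image analysis.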
HPGD inh – inhibitors of human 15-hydroxyprostaglandin dehydrogenase (HPGD); P15428; purified HPGD, NADH fluorescence kinetic, PGE2 substrate; Potency, µM, inactives show at the highest dose activity change, negative = inhibition, hits mostly inhibitors; 150,000 compounds, 4.3% hits; AID 894; active means well fitted inhibition curve with a large enough effect, not every such curve was filed as active; inconclusive means small, poorly fitted or top-dose-only effect, or another doubt; inactive means no such curve, though single readings can be large or run the other way; further: potency means the concentration at half of the fitted maximal effect
Target sequence (P15428 whole entry, looked up): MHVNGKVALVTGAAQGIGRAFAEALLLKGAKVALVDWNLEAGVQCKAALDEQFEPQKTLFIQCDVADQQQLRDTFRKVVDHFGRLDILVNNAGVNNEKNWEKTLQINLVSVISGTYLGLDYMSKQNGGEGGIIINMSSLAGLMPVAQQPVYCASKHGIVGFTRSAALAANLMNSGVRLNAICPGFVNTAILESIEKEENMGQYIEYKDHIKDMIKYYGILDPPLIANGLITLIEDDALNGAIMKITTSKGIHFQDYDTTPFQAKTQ
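20 nM HPGD preincubated 15 min at room temperature with compound in 50 mM Tris-HCl pH 8, 0.01% Tween 20. Started with 1 mM NAD+ and 30 uM prostaglandin E2; NADH fluorescence (360/450 nm) read 5 times over 30-s intervals, last minus first.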
ALDH1A1 inh – ALDH1A1 (human) enzyme inhibition | P00352 | Purified ALDH1A1, NADH fluorescence, propionaldehyde substrate | Potency, µM (series often up to 75.3 µM), without a hit: at the highest dose activity, negative = inhibition, usual class: inhibitors | 220,000 compounds, 7.3% hits | AID 1030; active means well fitted inhibition curve with a large enough effect, not every such curve was filed as active; inconclusive means small, poorly fitted or top-dose-only effect, or another doubt; inactive means no such curve, though single readings can be large or run the other way;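 further: potency means the concentration at half of the fitted maximal effect; plate controls were no enzyme wells and a reference inhibitor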
GLA spleen mod – alpha-galactosidase A (human) modulation; P06280; human spleen homogenate, 4MU-alpha-Gal fluorescence, 40 min; Potency, µM (doses to about 80 µM), for inactives: top-dose activity change, negative = inhibition, most hits filed as inhibitors; 240,000 compounds, 0.008% hits; AID 2107;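 further: potency means the concentration at half of the fitted maximal effect; 0% = enzyme with vehicle and -100% = no enzyme basal signal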
Target sequence (P06280 32-429 limits assumed): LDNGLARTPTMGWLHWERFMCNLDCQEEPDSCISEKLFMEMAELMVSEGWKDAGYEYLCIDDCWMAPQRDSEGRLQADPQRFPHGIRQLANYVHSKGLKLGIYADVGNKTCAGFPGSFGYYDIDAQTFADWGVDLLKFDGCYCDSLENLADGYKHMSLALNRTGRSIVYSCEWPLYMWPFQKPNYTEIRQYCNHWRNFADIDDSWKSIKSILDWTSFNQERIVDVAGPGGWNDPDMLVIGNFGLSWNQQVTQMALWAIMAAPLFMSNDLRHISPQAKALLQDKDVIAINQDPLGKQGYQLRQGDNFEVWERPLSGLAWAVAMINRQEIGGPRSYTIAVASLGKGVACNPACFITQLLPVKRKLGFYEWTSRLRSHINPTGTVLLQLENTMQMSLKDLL
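Fluorogenic readout (Ex 365/Em 440 nm) of 4-methylumbelliferone released from 1 mM 4-MU-alpha-galactoside by spleen homogenate, 40 min at 37C, pH 5.0. Data normalized to no-enzyme and enzyme controls; Hill-equation AC50 from compound titrations.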
Starred values were filed as active, the others as inactive; u = inconclusive; x = not tested or not shown; [ ] = remark or other dose. Unless noted, the call rests on the fitted dose curve; in most records, active means well fitted curve in the direction sought with a large enough effect; inconclusive means small, poorly fitted or top-dose-only effect, or another doubt; inactive means no such curve, though single readings can be large; an effect the other way counts as inactive or inconclusive. Unless noted, on the % scale 0 is the no-effect control and ±100 the full control effect.

SMILES	ALOX12 inhib	GLA inh pH 4.5	PNC inhibitor	HPGD inh	ALDH1A1 inh	GLA spleen mod
Cc1ccc(C)c(N2CCN(C(=O)C3CCCN(S(=O)(=O)c4c(C)[nH]c(=O)[nH]c4=O)C3)CC2)c1 (stereo not drawn)	3%	0	-86*	-4%	5%	5%
O=c1c2sccc2[nH]c(=S)n1Cc1ccccc1	-2%	3	121	-27%	u	10%
COc1ccc(C(=O)c2ccccc2)c(O)c1O	0%	-5	x	-21%	-3%	2%
CN(C)CCN(C(=O)c1ccc(N2C(=O)CCC2=O)cc1)c1nc2cc3c(cc2s1)OCCO3	x	7	x	x	28µM*	0%
COc1ccccc1-c1nccc(NCc2cccnc2)n1	x	x	x	x	u	-4%
Cc1c(CCOC(=O)c2cc([N+](=O)[O-])cc([N+](=O)[O-])c2)sc[n+]1CC(=O)c1ccc(Br)cc1	x	-10	x	x	2.5µM*	0%
CCOC(=O)C1C(=O)CC(=O)CC1CC(C)SCC (stereo not drawn)	u	0	-5	-21%	13µM*	-2%
C=CCn1c(SC2CCOC2=O)nc2sc(C)c(C)c2c1=O (stereo not drawn)	-6%	3	-80*	-26%	2%	-1%
CO[C@@H]1COC(=O)[C@H](C)NC(=O)C/C=C\[C@@H](C)[C@@H](NS(=O)(=O)c2ccc(C)cc2)COC(=O)C/C=C\[C@@H]1C	x	x	x	x	-7%[13.5 µM]	1%[17.5 µM]
CCC(CC)C(=O)c1c[nH]c(C(=O)N2CCN(c3ccccc3)CC2)c1	x	-2	x	x	4%	-1%
O=C(NC(=S)Nc1ccc(S(=O)(=O)Nc2nccs2)cc1)c1cccnc1	x	1	x	x	u	8%
CCCCCC(=O)c1c(O)cc(OC)c(Cl)c1O	x	x	x	x	x	5%
CCOC(=S)NC(=O)c1sc2ccccc2c1Cl	-15%	0	-109*	-25%	0.35µM*	8%
COc1ccc(-c2ccc(=N)n(CCCC(=O)O)n2)cc1	-2%	-2	x	-19%	-2%	9%
O=C(Cn1cnc2ccccc2c1=O)Nc1nnc(SCc2ccccc2)s1	2%	0	17	22µM*	9%	8%
Cc1ccc(NC2=NCC(=O)N2Cc2ccc3c(c2)OCO3)c(C)c1	-2%	5	-100*	-1%	-3%	7%
COC(=O)[C@H](Cc1ccccc1)NC(=O)[C@@H](C)CO	x	x	x	x	u	-3%[17.5 µM]
CC(C)CC(c1nnnn1C1CCCC1)N1CCN(C(=O)c2ccco2)CC1 (stereo not drawn)	-2%	-3	1	-6%	8.9µM*	-7%
COCCNC(=O)CSc1nc2nc(C)cc(C)n2n1	-9%	4	-17	20µM*	-9%	-7%
COCCn1c(C)cc(/C=C2/NC(=O)N(Cc3ccc(C)cc3)C2=O)c1C	x	-8	x	x	x	14%
Cc1cc(-c2csc(NC(=O)c3ccc(C#N)cc3)n2)c(C)n1Cc1ccco1	-2%	1	-15	-2%	2%	0%
CCN(c1ccc(NC(=O)COC(=O)CCc2cc(OC)c(OC)c(OC)c2)cc1)C(C)C	x	-5	x	x	18µM*	-4%
CN1/C(=C\C(=O)c2ccccc2Cl)c2ccccc2CC1(C)C	-9%	4	u	18µM*	2%	-5%
O=C(CN1C(=O)CCC1=O)c1ccc(-c2ccccc2)cc1	-3%	-3	-82*	-28%	3%	5%
O=C1C[C@H]2OCC=C3CN4CC[C@@]5(C(=O)O)[C@H](N1)[C@H]2[C@H]3C[C@H]45	0%[11.4 µM]	x	x	x	x	x
SMILES	ALOX12 inhib	GLA inh pH 4.5	PNC inhibitor	HPGD inh	ALDH1A1 inh	GLA spleen mod
Cc1c(Cl)cccc1NC(=S)NC(=O)CCN1C(=O)c2ccccc2C1=O	1%	-8	-25	-18%	u	-17%
CCOC(=O)c1c(N=CN(C)C)c2cc([N+](=O)[O-])cnc2n1C	x	0	x	x	x	2%
NC(=O)c1ccc(SCC(=O)NC2CCCCC2)c([N+](=O)[O-])c1	x	-3	x	x	3%	-3%
COc1ccc(-c2cc(=O)c3cc(OC)ccc3o2)cc1	6%	7	x	u	u	5%
CN1C(=O)c2ccc(N3CCCC3)cc2C1=O	6%	4	27	-30%	u	0%
CCn1c(C)cs/c1=N\C(=S)Nc1ccccc1C	u	-8	u	-13%	13%	5%
CCOc1cc(O)c(-c2[nH]ncc2-c2nc(C)cs2)cc1CC	x	-8	x	x	x	4%
CCCn1nc(C(=O)OCC(=O)Nc2cccc(OC)c2)c2ccccc2c1=O	x	-19	x	x	-17%	1%
CC(=O)c1ccc(-c2ccc(-c3cc(=O)oc4c(C(C)C)ccc(C)c34)cc2)cc1	-4%[0.00818 µM]	-11	x	-23%	11%	-22%
C=CCN1C(=O)C2(NNc3ccccc3O2)c2ccccc21 (stereo not drawn)	-18%	1	-20	-20%	1.6µM*	10%
O=C(Cn1nnc(-c2ccccc2F)n1)Nc1cccc2ncccc12	-3%	1	-82*	-5%	-2%	-27%
COc1ccc(-c2nsc(SCC(=O)Nc3cc(C)on3)n2)cc1	0%	2	u	25µM*	28µM*	1%
CCCOC(=O)CN1C(=O)c2ccccc2C1=O	-5%	6	-13	-6%	22µM*	0%
O=C(COC(=O)COc1ccc(Br)cc1)NCCC1=CCCCC1	-7%	-9	-29	-12%	u	1%
COc1cccc(CN(c2ccc3c(c2)CCC3)S(=O)(=O)c2ccc(-n3cnnn3)c(OC)c2)c1	-1%	-4	u	-12%	2.5µM*	4%
COC(=O)c1cc(=O)[nH]c(SCc2cccc(C)c2)n1	1%	-17	78	-24%	-2%	4%
CC(C)NC(=O)c1ccccc1NC(=O)CS(=O)(=O)Cc1ccccc1	-5%	4	u	-8%	10%	-3%
Cc1ccc(-n2c(N)c(C(N)=O)sc2=S)c(C)c1	-19%	7	-14	x	7%	10%
NC(=O)C1CCN(c2ccc([N+](=O)[O-])cc2Cl)CC1	x	0	x	x	20µM*	-10%
O=C(c1ccc2ccccc2c1)N1CCN(c2ccc(C(F)(F)F)cn2)CC1	-7%	-10	10	-21%	16µM*	6%
O=C1NC(=S)/C(=C\c2ccc(-c3ccccc3Cl)o2)S1	-9%	-17	16	16µM*	u	3%
CCOC(=O)N1CCN(C(=O)c2ccc(CSc3ccc(Cl)cc3)cc2)CC1	x	-3	x	x	-10%	3%
S=c1[nH]nc(-c2cccnc2)n1/N=C/c1ccccc1	x	2	x	x	x	-2%
